About 83,000 compounds went through this panel and 20% of them were active in at least one assay; those are over-represented in the sample as a whole.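 A percent growth of 40 corresponds to 60% growth inhibition; 0 means no net growth; -100 means all cells died. Active threshold: below 10.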 A number with no mark means an inactive call. Activity calls are given as the source filed them.
These molecules were tested on HL-60(TB) leukemia (assay: NCI-60 one-dose screen, 48 h (100 = growth as untreated, 0 = no growth, -100 = all killed)). Conditions: 10 µM unless noted.
Molecule `CSc1nc2c(c(=O)[nH]1)C(c1ccc(Cl)cc1)C1=C(N2)/C(=C/c2ccc(Cl)cc2)CNC1` (configuration not stated) has a growth of 55.4%. Work on `CCOC(=O)[C@@H]1CCCN(S(=O)(=O)c2ccc(S(=O)(=O)N(CC)CC)c(F)c2)C1` yielded a growth of 81.4%. `CCCCCCCCNc1ncnc2c1ncn2Cc1nnc2c3ccccc3c(Cl)nn12` showed a growth of 29.2%. In the case of `CCN(C(=O)CN1CCN(c2cc3c(cc2F)c(=O)c(C(=O)O)cn3C2CC2)CC1)c1nc(-c2ccc(OC)cc2)cs1`, the growth is reported as 30.1%. In the case of `COc1ccc(-c2nn(-c3ccc(NC(=O)c4cc(Cl)cc(Cl)c4)cc3)cc2-c2ccncc2)cc1Cl`, the growth is reported as 20.3%. `Cc1ccc(Sc2sc(-c3ccccc3)nc2[P+](c2ccccc2)(c2ccccc2)c2ccccc2)cc1` was tested, and the growth was -40.5% (active). `COc1cc(Nc2ccnc(NCCCNc3ccnc4cc(Cl)ccc34)n2)cc(OC)c1` was tested, and the growth was -76.9% (active). Work on `C[C@H]1[C@H]2[C@H]3CC[C@@H]4[C@@]5(C)CC[C@H](O)C(C)(C)[C@@H]5CC[C@@]4(C)[C@]3(C)CC[C@]23CO[C@]1(C)[C@@H](C(=O)/C=C\c1cccnc1)C3` yielded a growth of 47.5%. In the case of `O=c1oc2ccccc2c(Cl)c1Cl`, the growth is reported as 41.4%. `N#Cc1c(N)nc2c(nnn2-c2cccc(Br)c2)c1N` showed a growth of 95.9%. In the case of `Cc1ccc(C(=O)Nc2ccc(CN3CCN(C)CC3)c(C(F)(F)F)c2)cc1C#Cc1cnc(N)cc1C#N`, the growth is reported as -53.5% (active). Work on `Cn1cc(-c2csc(-c3cn(CCCN4CCOCC4)c4ccc(F)cc34)n2)c2cccnc21` yielded a growth of 69.9%.

Source: PubChem BioAssay (NCI)
